Measured values taken from PubChem BioAssay (EPA / NIEHS).
Results filed as inconclusive are left out. Active and inactive are the calls of the source. The calls were made as follows, unless noted: active = hit-call score of the fitted dose curve at least 0.9, where 1 is the maximum; inconclusive = response in the unintended direction; inactive = score below 0.9.

Key:
[1] = Tanguay_ZF_120hpf_OTIC_legacy: (Legacy) Oregon State University Tanguay Lab 120 Hour Post-fertilization zebrafish Assay for Otic Vesicle Malformation (AID 2283639)
Summary of the method: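 Brightfield scoring at 120 hpf, binary present/absent; DMSO negative control, 5uM trimethyltin chloride positive control. Static exposure at 28C, final DMSO 0.64% (vol/vol). Dead embryos not scored for malformation.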

[2] = Tanguay_ZF_120hpf_PE_legacy: (Legacy) Oregon State University Tanguay Lab 120 Hour Post-fertilization zebrafish Assay for Pericardial Edema (AID 2283640);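 as to AC50: potency for increased incidence of pericardial edema versus DMSO baseline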
Summary of the method: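 Zebrafish larvae are exposed from early development to 120 hpf at 28C, with 0.64% DMSO final. Each surviving larva receives a yes/no pericardial edema call by brightfield imaging, analysed relative to the DMSO baseline.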

[3] = Tanguay_ZF_120hpf_BRAI_legacy: (Legacy) Oregon State University Tanguay Lab 120 Hour Post-fertilization zebrafish Assay for Brain Malformation (AID 2283641)
Summary of the method: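 Static exposure of staged wild-type embryos until 120 hpf, kept at 28C with light excluded and final DMSO of 0.64% (vol/vol). Presence or absence of brain malformation was noted under brightfield; mortality precluded scoring.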

[4] = Tanguay_ZF_120hpf_SOMI_legacy: (Legacy) Oregon State University Tanguay Lab 120 Hour Post-fertilization zebrafish Assay for Somite Malformation (AID 2283647)
Summary of the method: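 Somitogenesis defects are recorded as binary calls in whole larvae at 120 hpf after continuous static chemical exposure starting at 6 hpf in dechorionated 5D embryos. DMSO serves as negative control and baseline.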

[5] = Tanguay_ZF_120hpf_PFIN_legacy: (Legacy) Oregon State University Tanguay Lab 120 Hour Post-fertilization zebrafish Assay for Pectoral Fin Malformation (AID 2283648);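 also: each larva judged yes or no for fin defect by brightfield with dead larvae skipped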
Summary of the method: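 Pectoral fin malformation was recorded as a binary endpoint at 120 hpf in wild-type Tropical 5D larvae, which had been dechorionated and exposed statically from 6 hpf at 28C in 0.64% DMSO. Dead embryos were excluded.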

[6] = Tanguay_ZF_120hpf_CFIN_legacy: (Legacy) Oregon State University Tanguay Lab 120 Hour Post-fertilization zebrafish Assay for Caudal Fin Malformation (AID 2283649)
Summary of the method: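 Single dechorionated 5D wild-type embryos are dosed at 6 hpf (final DMSO 0.64%) and held statically at 28C. Caudal fin malformation is recorded as present or absent at 120 hpf under brightfield, excluding dead embryos.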

[7] = Tanguay_ZF_120hpf_PIG_legacy: (Legacy) Oregon State University Tanguay Lab 120 Hour Post-fertilization zebrafish Assay for Pigmentation Malformation (AID 2283650)
Summary of the method: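 Pigment malformation recorded as a binary call at 120 hpf in zebrafish (Tropical 5D) exposed singly from 6 hpf after pronase dechorionation. Static, sealed, 28C exposure, 0.64% DMSO; mortality excludes scoring; positive-direction fit against DMSO.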

[8] = Tanguay_ZF_120hpf_CIRC_legacy: (Legacy) Oregon State University Tanguay Lab 120 Hour Post-fertilization zebrafish Assay for Circulatory Malformation (AID 2283651)
Summary of the method: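 Static exposure, 6–120 hpf, 28C, sealed and dark; one dechorionated 5D embryo/well; DMSO 0.64% v/v final. Binary circulation endpoint by brightfield; dead embryos not scored.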

[9] = read-out: kallikrein-3 (KLK3), KLK3 (gene 354); assay: LTEA_HepaRG_KLK3: Life Technologies and Expression Analysis (LTEA) Assay for kallikrein-3 (KLK3) using HepaRG (AID 2283652; active = hit-call score of the fitted dose curve at least 0.9, where 1 is the maximum; inactive = score below 0.9); details: mRNA level, 48 h; actives raise or lower the signal
Summary of the method: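 KLK3 transcript levels were measured by TaqMan qRT-PCR with normalisation to three housekeeping genes. HepaRG cultures received chemicals for 48 h at up to 100 uM (half-log, 8 points, 0.5% DMSO vehicle), fitted in both directions against DMSO.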

[10] = read-out: solute carrier (SLC22A6), SLC22A6 (gene 9356); assay: LTEA_HepaRG_SLC22A6: Life Technologies and Expression Analysis (LTEA) Assay for solute carrier (SLC22A6) using HepaRG (AID 2283653; active = hit-call score of the fitted dose curve at least 0.9, where 1 is the maximum; inactive = score below 0.9); details: mRNA level, 48 h; actives raise or lower the signal
Summary of the method: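 Gene-expression endpoint in HepaRG hepatic cells: duplicate 8-point concentration-response, highest 100 uM, 48 h treatment in serum-free medium with 0.5% DMSO. SLC22A6 expression measured by qRT-PCR, normalised to ACTB/GAPDH/POLR2A.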

Measured: AC50

CCCCC(CC)COC(=O)c1ccc(C(=O)OCC(CC)CCCC)cc1 (stereo not drawn)
not listed: [9] | [10]
inactive: all other assays above

Cc1ccc(N)cc1O
not listed: [9] | [10]
inactive: all other assays above

CC(C)=CCCC(C)=CC=O
not listed: [5] | [9] | [10]
inactive: all other assays above

O=P(OC(CCl)CCl)(OC(CCl)CCl)OC(CCl)CCl
active: [1] 34.7 µM | [2] 28.2 µM | [3] 31.7 µM | [4] 9.13 µM | [5] 40.3 µM | [6] 30 µM | [7] 33.9 µM
inactive: [8]

CCOC(=O)COc1ccc2c(c1)CC(NCC(O)c1cccc(Cl)c1)CC2 (stereo not drawn)
not listed: [8] | [9] | [10]
inactive: all other assays above

CCCCCCCCCCCCc1ccccc1
not listed: [7] | [9] | [10]
inactive: all other assays above

CC(C)(O)c1coc(S(=O)(=O)NC(=O)Nc2c3c(cc4c2CCC4)CCC3)c1
not listed: [9] | [10]
inactive: all other assays above

CC(C)CCCCCCOC(=O)c1ccc(C(=O)OCCCCCCC(C)C)c(C(=O)OCCCCCCC(C)C)c1
inactive: all assays above

CCOC(=O)c1ccc(C2CCC(NC[C@H](O)COc3ccc(O)c(NS(C)(=O)=O)c3)CC2)cc1 (stereo partly drawn)
inactive: [1] | [2] | [3] | [4] | [5] | [6]

C[C@](N)(Cc1ccc(O)c(O)c1)C(=O)O
not listed: [9] | [10]
inactive: all other assays above

O=c1[nH]c2ccc(S(=O)CCN3CCC(Cc4ccc(F)cc4)CC3)cc2o1 (stereo not drawn)
not listed: [9] | [10]
inactive: all other assays above

CC(C)CC(C)(O)C#CC(C)(O)CC(C)C (stereo not drawn)
inactive: [1] | [2]

Fc1ccccc1[C@@H](F)COC1CCC(Nc2ncnc3[nH]ncc23)CC1 (stereo partly drawn)
active: [2] 34.9 µM
not listed: [9] | [10]
inactive: all other assays above

CCN(C(=O)c1cc(C)cc(OC[C@H](C)Nc2ccncc2)c1)C(C)C
not listed: [9] | [10]
inactive: all other assays above

CC/C(=C\C(=N/O)C(N)=O)C(C)[N+](=O)[O-] (stereo not drawn)
not listed: [9] | [10]
inactive: all other assays above

CCCN(C1CCN(C(=O)C2CCNCC2)CC1)[C@@H]1CCc2ccc(OC)cc2C1
not listed: [9] | [10]
inactive: all other assays above

CCC(C)(C)C(=O)O[C@H]1C[C@@H](C)C=C2C=C[C@H](C)[C@H](CC[C@@H]3C[C@@H](O)CC(=O)O3)[C@H]21
active: [1] 0.747 µM | [2] 0.64 µM | [3] 0.645 µM | [5] 0.652 µM | [7] 0.666 µM
inactive: [4] | [6] | [8]

CC[C@H]1OC(=O)[C@H](C)[C@@H](O[C@H]2C[C@@](C)(OC)[C@@H](O)[C@H](C)O2)[C@H](C)[C@@H](O[C@@H]2O[C@H](C)C[C@H](N(C)C)[C@H]2O)[C@](C)(O)C[C@@H](C)C(=O)[C@H](C)[C@@H](O)[C@]1(C)O
not listed: [9] | [10]
inactive: all other assays above

Cc1c(-c2cccnc2)c2ccccc2n1CCCCC(=O)O
not listed: [5] | [9] | [10]
inactive: all other assays above

CC(C)=CCC/C(C)=C/CO
active: [6] 31.6 µM
not listed: [9] | [10]
inactive: all other assays above

C1N2CN3CN1CN(C2)C3
not listed: [7] | [9] | [10]
inactive: all other assays above

CCCC(=O)OCC
not listed: [9] | [10]
inactive: all other assays above

CC(=O)c1ccc2c(c1)[C@H](NC(=O)c1ccc(F)cc1)[C@@H](O)C(C)(C)O2
not listed: [9] | [10]
inactive: all other assays above

CC(C)CCO
not listed: [9] | [10]
inactive: all other assays above

Cn1c(=O)c2c(ncn2C)n(C)c1=O
not listed: [9] | [10]
inactive: all other assays above

CCOCCOCCOCCO
inactive: [1] | [2] | [3] | [4] | [6] | [7]

On1ccccc1=S
active: [2] 0.0293 µM
not listed: [9] | [10]
inactive: all other assays above

Cn1c(=O)cc(Oc2ccc(F)cc2F)c2cnc(NCC(C)(C)O)nc21
active: [2] 10.3 µM
not listed: [9] | [10]
inactive: all other assays above

CNCc1ccc(NC(=O)c2c[nH]c3c2C(=O)CCC3)cc1
not listed: [9] | [10]
inactive: all other assays above

CC(O)CN(CCN(CC(C)O)CC(C)O)CC(C)O (stereo not drawn)
not listed: [3] | [9] | [10]
inactive: all other assays above

O=C(O)c1cccc(Oc2ccccc2)c1
not listed: [4] | [9]
inactive: all other assays above

CCOC(=O)CC(CC(=O)OCC)(OC(C)=O)C(=O)OCC
not listed: [3] | [9] | [10]
inactive: all other assays above

COc1ccc(/C=C/S(=O)(=O)NC(=O)c2ccc(C)cc2Cl)cc1
inactive: [1] | [2] | [4] | [5] | [6] | [8]

O=C(OC[C@H]1O[C@@H](OC(=O)c2cc(O)c(O)c(OC(=O)c3cc(O)c(O)c(O)c3)c2)[C@H](OC(=O)c2cc(O)c(O)c(OC(=O)c3cc(O)c(O)c(O)c3)c2)[C@@H](OC(=O)c2cc(O)c(O)c(OC(=O)c3cc(O)c(O)c(O)c3)c2)[C@@H]1OC(=O)c1cc(O)c(O)c(OC(=O)c2cc(O)c(O)c(O)c2)c1)c1cc(O)c(O)c(OC(=O)c2cc(O)c(O)c(O)c2)c1
not listed: [3] | [9] | [10]
inactive: all other assays above

CC(C)=CCCC(C)CCO (stereo not drawn)
not listed: [3] | [9] | [10]
inactive: all other assays above

CCn1nc(Cc2ccccc2)cc1C1CCN(C[C@H]2C[C@H](N(C)[C@@H](C(=O)O)C(C)C)C[C@@H]2c2cccc(F)c2)CC1
not listed: [3] | [9] | [10]
inactive: all other assays above

O=C1OC(=O)C2C3C=CC(C3)C12 (stereo not drawn)
inactive: [1] | [2] | [4] | [5] | [6] | [8]

COc1ccc(-n2nc(C(F)F)cc2-c2ccc(S(C)=O)cc2)cc1 (stereo not drawn)
inactive: [1] | [4] | [7] | [8]
active: [2] 37.7 µM | [5] 48.1 µM | [6] 12.8 µM

CC(C)CCCCCCCOC(=O)CCCCC(=O)OCCCCCCCC(C)C
not listed: [3] | [9] | [10]
inactive: all other assays above
